# Reference: article PMC7862700, “An all-to-all approach to the identification of sequence-specific readers for epigenetic DNA modifications on cytosine”
# Columns and labels:
# Assay in all cases: DAPPL (digital affinity profiling via proximity ligation, sequencing); 10 mM Tris-HCl pH 7.5, 50 mM NaCl, 1 mM DTT, 4% glycerol, room temperature, 30 min; GST-TFs on glutathione beads, 16-mer random dsDNA library, 0.1% formaldehyde crosslink after washing; high values mean tight binding
# FLI1 = target: T1, FLI1 (Homo sapiens, UniProt Q01543 1-452); settings: protein: recombinant; tags: N-terminal GST; dsDNA, one strand shown
# T1 sequence: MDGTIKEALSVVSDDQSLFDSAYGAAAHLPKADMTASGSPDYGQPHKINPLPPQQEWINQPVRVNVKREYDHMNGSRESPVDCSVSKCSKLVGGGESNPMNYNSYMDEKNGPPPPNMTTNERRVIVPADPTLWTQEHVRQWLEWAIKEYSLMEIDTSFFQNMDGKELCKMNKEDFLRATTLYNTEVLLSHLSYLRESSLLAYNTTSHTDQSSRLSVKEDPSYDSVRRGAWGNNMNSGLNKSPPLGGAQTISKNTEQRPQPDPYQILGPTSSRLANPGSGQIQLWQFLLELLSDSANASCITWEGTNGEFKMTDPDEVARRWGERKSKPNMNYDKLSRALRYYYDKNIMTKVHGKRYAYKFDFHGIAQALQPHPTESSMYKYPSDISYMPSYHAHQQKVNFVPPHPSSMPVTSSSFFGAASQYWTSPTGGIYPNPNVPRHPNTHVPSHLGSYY
# Summary of the method: (§1)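 Sequencing on an Illumina NextSeq500 followed washing, crosslinking with 0.1% formaldehyde, proximity ligation (BsaI/T4 ligase, 1 h, 37 °C) and PCR amplification of pools that had been incubated for 30 min at room temperature with 200 nmole of a random double-stranded 16-mer DNA library in Tris/NaCl/DTT/glycerol buffer. Each pool held DNA-barcoded human transcription factors, expressed in yeast as GST fusions and captured on glutathione beads, plus a tag-only sample. Binding signal is a hexamer's read frequency for a factor divided by its frequency in the tag-only sample.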
# ELK1 = target: T2, ELK1 (Homo sapiens, UniProt P19419 1-428); settings: protein: recombinant; tags: N-terminal GST; dsDNA, one strand shown
# T2 sequence: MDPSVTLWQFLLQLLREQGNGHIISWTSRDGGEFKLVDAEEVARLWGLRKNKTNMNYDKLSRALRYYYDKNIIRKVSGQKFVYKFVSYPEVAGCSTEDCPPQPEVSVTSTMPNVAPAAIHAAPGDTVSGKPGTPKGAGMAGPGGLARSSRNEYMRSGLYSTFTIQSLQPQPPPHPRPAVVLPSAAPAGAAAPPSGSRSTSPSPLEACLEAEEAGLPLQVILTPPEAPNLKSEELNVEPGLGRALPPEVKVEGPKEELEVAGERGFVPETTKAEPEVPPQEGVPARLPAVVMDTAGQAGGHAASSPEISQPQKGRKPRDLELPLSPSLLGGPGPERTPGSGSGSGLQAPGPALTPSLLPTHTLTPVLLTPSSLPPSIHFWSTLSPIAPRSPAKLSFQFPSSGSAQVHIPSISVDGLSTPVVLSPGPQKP
# Summary of the method: as §1
# GABPA = target: T3, GABPA (Homo sapiens, UniProt Q06546 1-454); settings: protein: recombinant; tags: N-terminal GST; dsDNA, one strand shown
# T3 sequence: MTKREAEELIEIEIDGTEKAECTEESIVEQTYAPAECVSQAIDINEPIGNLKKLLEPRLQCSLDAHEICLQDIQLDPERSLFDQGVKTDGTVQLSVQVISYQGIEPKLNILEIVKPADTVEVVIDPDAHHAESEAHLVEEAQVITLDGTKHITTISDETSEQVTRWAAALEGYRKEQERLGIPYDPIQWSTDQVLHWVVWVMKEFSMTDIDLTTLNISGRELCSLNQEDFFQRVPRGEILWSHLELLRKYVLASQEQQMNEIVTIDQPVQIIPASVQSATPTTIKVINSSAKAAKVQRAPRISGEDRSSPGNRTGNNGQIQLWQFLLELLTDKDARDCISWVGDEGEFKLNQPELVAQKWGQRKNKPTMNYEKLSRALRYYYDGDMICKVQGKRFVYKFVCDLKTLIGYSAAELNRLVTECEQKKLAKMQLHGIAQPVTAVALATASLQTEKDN
# Summary of the method: as §1
# ERG = target: T4, ERG (Homo sapiens, UniProt P11308 1-479); settings: protein: recombinant; tags: N-terminal GST; dsDNA, one strand shown
# T4 sequence: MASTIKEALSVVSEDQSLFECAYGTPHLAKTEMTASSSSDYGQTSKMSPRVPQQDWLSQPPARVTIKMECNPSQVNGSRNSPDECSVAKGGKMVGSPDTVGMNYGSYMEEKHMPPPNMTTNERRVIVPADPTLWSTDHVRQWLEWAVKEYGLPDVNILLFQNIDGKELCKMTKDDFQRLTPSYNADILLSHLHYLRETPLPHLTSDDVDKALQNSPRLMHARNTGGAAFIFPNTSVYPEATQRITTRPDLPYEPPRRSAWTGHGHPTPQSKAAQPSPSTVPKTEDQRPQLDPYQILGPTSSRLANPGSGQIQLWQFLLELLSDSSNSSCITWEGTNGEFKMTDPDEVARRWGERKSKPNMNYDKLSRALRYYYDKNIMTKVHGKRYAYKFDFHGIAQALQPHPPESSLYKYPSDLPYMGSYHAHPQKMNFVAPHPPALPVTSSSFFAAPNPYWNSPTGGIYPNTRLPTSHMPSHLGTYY
# Summary of the method: as §1
# ELF1 = ELF1 (Homo sapiens, UniProt P32519 1-619); settings: protein: recombinant; tags: N-terminal GST; dsDNA, one strand shown
# ELF1, sequence (P32519 whole entry): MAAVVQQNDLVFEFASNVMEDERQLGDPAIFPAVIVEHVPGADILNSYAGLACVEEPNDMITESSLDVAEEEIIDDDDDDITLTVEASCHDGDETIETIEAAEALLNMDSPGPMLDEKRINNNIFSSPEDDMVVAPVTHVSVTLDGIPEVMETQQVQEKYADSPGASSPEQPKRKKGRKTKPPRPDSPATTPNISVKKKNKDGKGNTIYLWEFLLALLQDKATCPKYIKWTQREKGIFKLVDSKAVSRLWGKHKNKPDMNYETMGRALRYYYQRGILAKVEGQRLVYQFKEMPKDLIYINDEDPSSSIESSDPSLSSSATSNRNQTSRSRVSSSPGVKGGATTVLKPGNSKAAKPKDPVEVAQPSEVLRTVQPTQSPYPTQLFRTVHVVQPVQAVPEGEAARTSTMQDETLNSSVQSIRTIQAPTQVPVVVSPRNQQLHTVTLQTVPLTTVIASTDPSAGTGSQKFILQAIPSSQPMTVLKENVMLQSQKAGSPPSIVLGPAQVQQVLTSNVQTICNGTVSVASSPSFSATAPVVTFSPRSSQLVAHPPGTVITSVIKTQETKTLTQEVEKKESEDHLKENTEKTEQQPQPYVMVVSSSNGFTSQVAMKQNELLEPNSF
# Summary of the method: as §1
# EHF = target: T5, EHF (Homo sapiens, UniProt Q9NZC4 1-300); settings: protein: recombinant; tags: N-terminal GST; dsDNA, one strand shown
# T5 sequence: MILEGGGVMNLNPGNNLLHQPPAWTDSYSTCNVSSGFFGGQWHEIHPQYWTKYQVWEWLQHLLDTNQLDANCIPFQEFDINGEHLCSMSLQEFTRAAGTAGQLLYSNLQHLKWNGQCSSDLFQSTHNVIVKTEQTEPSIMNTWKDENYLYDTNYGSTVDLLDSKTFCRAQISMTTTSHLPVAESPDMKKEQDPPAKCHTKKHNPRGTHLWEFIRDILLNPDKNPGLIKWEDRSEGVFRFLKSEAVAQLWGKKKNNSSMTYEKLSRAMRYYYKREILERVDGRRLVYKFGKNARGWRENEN
# Summary of the method: as §1
# SPI1 = SPI1 (Homo sapiens, UniProt P17947 1-270); settings: protein: recombinant; tags: N-terminal GST; dsDNA, one strand shown
# Summary of the method: as §1
# SPIB = SPIB (Homo sapiens, UniProt Q01892 1-262); settings: protein: recombinant; tags: N-terminal GST; dsDNA, one strand shown
# SPIB, sequence (Q01892 whole entry): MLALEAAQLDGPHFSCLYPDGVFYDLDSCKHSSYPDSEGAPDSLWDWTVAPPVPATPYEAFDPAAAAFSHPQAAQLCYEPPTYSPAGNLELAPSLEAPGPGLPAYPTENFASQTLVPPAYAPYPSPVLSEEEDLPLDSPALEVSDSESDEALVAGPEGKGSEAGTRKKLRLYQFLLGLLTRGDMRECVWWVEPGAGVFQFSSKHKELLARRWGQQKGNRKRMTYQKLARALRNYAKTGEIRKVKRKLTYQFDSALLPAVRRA
# Summary of the method: as §1
# ELK3 = target: T6, ELK3 (Homo sapiens, UniProt P41970 1-407); settings: protein: recombinant; tags: N-terminal GST; dsDNA, one strand shown
# T6 sequence: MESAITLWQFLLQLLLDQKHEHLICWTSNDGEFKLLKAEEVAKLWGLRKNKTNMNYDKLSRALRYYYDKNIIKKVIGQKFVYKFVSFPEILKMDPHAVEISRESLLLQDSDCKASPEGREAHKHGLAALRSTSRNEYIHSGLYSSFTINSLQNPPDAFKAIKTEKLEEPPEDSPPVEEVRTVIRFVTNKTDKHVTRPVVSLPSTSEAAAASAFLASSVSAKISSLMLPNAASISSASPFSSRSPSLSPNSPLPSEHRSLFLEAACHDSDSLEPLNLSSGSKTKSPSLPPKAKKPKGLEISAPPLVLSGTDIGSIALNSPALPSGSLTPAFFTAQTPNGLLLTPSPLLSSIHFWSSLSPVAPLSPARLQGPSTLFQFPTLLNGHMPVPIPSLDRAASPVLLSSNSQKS
# Summary of the method: as §1
# FEV = target: T7, FEV (Homo sapiens, UniProt Q99581 1-238); settings: protein: recombinant; tags: N-terminal GST; dsDNA, one strand shown
# T7 sequence: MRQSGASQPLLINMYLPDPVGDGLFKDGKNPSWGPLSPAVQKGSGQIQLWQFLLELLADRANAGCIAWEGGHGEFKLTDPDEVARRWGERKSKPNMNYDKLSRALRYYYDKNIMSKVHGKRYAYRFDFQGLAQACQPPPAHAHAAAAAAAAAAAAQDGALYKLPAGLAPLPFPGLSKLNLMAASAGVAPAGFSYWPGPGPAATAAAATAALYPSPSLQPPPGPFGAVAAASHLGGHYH
# Summary of the method: as §1
# ETV5 = ETV5 (Homo sapiens, UniProt P41161 1-510); settings: protein: recombinant; tags: N-terminal GST; dsDNA, one strand shown
# ETV5, sequence (P41161 whole entry): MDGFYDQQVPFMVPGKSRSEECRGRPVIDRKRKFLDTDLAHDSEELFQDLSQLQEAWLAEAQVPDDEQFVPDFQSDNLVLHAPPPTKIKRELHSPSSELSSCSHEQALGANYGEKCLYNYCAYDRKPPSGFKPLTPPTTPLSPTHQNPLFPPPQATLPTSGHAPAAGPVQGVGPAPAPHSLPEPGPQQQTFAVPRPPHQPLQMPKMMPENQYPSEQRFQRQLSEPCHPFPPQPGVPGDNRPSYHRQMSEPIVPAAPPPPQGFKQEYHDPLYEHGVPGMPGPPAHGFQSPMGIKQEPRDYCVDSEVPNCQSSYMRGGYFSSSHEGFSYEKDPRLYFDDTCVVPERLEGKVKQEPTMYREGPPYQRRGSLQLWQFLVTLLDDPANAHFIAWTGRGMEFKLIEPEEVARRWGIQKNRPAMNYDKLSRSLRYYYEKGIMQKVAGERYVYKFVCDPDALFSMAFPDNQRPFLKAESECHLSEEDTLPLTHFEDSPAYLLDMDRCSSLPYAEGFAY
# Summary of the method: as §1
# HSF1 = HSF1 (Homo sapiens, UniProt Q00613 1-529); settings: protein: recombinant; tags: N-terminal GST; chain copies: 3; dsDNA, one strand shown
# HSF1, sequence (Q00613 whole entry): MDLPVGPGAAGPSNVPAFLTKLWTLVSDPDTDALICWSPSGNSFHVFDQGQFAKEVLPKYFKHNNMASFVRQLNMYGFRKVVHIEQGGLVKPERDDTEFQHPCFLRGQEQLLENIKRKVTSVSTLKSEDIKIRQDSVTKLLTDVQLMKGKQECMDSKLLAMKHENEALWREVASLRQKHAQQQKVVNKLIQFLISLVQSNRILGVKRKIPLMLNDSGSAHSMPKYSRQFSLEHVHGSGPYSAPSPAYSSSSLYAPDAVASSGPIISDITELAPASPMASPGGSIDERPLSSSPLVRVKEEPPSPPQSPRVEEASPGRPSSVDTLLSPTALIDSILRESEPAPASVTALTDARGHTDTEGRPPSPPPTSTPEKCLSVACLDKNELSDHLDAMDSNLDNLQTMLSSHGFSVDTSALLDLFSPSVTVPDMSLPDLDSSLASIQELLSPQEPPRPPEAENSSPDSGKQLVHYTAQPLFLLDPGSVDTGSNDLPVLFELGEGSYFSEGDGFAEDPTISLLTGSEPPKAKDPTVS
# Summary of the method: as §1
# SPIC = target: T8, SPIC (Homo sapiens, UniProt Q8N5J4 1-248); settings: protein: recombinant; tags: N-terminal GST; dsDNA, one strand shown
# T8 sequence: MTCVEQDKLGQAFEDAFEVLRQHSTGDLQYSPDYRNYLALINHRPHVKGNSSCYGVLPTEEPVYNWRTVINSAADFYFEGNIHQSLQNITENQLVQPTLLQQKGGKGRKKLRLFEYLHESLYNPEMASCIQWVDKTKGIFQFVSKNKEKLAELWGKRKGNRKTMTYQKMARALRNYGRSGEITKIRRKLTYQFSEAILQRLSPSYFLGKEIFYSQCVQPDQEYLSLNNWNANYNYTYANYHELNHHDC
# Summary of the method: as §1
# ELF4 = ELF4 (Homo sapiens, UniProt Q99607 1-663); settings: protein: recombinant; tags: N-terminal GST; dsDNA, one strand shown
# ELF4, sequence (Q99607 whole entry): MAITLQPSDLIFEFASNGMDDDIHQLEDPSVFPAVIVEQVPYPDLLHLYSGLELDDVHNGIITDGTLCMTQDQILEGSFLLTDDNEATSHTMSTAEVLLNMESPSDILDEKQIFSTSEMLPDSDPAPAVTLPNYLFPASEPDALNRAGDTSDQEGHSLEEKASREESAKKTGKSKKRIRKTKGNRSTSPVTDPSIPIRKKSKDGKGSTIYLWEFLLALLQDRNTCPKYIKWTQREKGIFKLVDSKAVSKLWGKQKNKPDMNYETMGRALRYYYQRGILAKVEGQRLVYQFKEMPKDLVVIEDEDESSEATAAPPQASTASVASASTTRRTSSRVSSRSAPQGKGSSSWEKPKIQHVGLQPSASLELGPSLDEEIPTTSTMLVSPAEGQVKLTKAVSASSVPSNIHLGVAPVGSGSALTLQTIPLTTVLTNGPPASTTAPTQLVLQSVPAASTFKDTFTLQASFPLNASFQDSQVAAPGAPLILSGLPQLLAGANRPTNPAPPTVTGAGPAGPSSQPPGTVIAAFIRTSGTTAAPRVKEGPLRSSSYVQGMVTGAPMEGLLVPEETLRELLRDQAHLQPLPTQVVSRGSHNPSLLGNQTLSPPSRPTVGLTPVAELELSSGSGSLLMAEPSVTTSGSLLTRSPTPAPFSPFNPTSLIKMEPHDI
# Summary of the method: as §1
# ELK4 = target: T9, ELK4 (Homo sapiens, UniProt P28324-2 1-405); settings: protein: recombinant; tags: N-terminal GST; dsDNA, one strand shown
# T9 sequence: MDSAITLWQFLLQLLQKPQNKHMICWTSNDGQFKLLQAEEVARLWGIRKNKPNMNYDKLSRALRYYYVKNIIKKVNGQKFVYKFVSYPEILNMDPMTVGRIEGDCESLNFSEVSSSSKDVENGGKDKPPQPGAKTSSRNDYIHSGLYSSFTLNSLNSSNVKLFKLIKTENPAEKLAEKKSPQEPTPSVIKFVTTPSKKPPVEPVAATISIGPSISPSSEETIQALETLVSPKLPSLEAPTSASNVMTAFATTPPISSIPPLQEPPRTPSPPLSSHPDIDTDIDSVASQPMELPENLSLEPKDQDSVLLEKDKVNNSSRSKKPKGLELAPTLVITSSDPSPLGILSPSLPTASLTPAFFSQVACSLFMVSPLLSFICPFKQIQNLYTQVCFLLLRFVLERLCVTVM
# Summary of the method: as §1
# ETV2 = target: T10, ETV2 (Homo sapiens, UniProt O00321 1-342); settings: protein: recombinant; tags: N-terminal GST; dsDNA, one strand shown
# T10 sequence: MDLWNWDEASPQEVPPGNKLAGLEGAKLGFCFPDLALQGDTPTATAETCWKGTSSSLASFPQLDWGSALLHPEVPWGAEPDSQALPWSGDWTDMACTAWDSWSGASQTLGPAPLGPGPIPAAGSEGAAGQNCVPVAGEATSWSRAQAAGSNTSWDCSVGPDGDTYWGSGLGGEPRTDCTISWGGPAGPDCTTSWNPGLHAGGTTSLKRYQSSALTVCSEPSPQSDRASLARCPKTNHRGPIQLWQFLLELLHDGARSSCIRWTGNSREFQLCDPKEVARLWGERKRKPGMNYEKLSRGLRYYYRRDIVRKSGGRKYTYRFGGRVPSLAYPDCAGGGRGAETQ
# Summary of the method: as §1
# ELF3 = target: T11, ELF3 (Homo sapiens, UniProt P78545 1-371); settings: protein: recombinant; tags: N-terminal GST; dsDNA, one strand shown
# T11 sequence: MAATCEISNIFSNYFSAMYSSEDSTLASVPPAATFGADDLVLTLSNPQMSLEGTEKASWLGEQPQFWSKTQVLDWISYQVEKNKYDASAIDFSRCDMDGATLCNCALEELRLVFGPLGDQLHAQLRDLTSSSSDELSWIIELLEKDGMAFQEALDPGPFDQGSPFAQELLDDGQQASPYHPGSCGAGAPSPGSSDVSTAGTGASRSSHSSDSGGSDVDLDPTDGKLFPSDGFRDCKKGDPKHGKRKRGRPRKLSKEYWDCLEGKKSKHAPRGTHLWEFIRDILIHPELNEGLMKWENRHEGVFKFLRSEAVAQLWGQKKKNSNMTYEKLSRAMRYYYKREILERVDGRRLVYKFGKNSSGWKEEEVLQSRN
# Summary of the method: as §1
# CRX = CRX (Homo sapiens, UniProt O43186 1-299); settings: protein: recombinant; tags: N-terminal GST; dsDNA, one strand shown
# CRX, sequence (O43186 whole entry): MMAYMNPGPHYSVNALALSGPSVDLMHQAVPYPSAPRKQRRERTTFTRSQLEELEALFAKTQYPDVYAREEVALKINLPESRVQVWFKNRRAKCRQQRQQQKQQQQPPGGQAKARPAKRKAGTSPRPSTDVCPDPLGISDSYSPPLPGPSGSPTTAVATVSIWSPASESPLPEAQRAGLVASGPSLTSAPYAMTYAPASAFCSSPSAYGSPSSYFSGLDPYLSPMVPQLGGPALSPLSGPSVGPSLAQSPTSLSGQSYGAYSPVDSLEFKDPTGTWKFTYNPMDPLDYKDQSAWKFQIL
# Summary of the method: as §1
# ETV1 = ETV1 (Homo sapiens, UniProt P50549 1-477); settings: protein: recombinant; tags: N-terminal GST; dsDNA, one strand shown
# ETV1, sequence (P50549 whole entry): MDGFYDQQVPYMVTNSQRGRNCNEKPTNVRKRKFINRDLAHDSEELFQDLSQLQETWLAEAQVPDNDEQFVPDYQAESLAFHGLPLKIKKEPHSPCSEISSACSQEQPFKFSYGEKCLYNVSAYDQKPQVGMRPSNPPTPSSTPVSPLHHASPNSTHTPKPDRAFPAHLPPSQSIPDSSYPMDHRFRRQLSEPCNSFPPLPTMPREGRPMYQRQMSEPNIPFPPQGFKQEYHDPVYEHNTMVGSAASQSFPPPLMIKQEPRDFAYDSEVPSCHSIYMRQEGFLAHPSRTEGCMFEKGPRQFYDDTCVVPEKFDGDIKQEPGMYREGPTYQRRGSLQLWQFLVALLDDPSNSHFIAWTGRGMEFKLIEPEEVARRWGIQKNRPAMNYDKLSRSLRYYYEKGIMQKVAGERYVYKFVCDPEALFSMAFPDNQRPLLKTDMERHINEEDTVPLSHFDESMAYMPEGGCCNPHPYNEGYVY
# Summary of the method: as §1
sequence,measurement,setting,value
CCAACT,binding signal,FLI1,"1.26 fold enrichment (6-mer frequency, TF over GST control)"
same,binding signal,ELK1,"1.19 fold enrichment (6-mer frequency, TF over GST control)"
same,binding signal,GABPA,"1.23 fold enrichment (6-mer frequency, TF over GST control)"
same,binding signal,ERG,"1.26 fold enrichment (6-mer frequency, TF over GST control)"
same,binding signal,ELF1,"1.25 fold enrichment (6-mer frequency, TF over GST control)"
same,binding signal,EHF,"1.24 fold enrichment (6-mer frequency, TF over GST control)"
same,binding signal,SPI1,"1.14 fold enrichment (6-mer frequency, TF over GST control)"
same,binding signal,SPIB,"1.25 fold enrichment (6-mer frequency, TF over GST control)"
same,binding signal,ELK3,"1.19 fold enrichment (6-mer frequency, TF over GST control)"
same,binding signal,FEV,"1.27 fold enrichment (6-mer frequency, TF over GST control)"
same,binding signal,ETV5,"1.16 fold enrichment (6-mer frequency, TF over GST control)"
same,binding signal,HSF1,"1.02 fold enrichment (6-mer frequency, TF over GST control)"
same,binding signal,SPIC,"1.4 fold enrichment (6-mer frequency, TF over GST control)"
same,binding signal,ELF4,"1.29 fold enrichment (6-mer frequency, TF over GST control)"
same,binding signal,ELK4,"1.27 fold enrichment (6-mer frequency, TF over GST control)"
same,binding signal,ETV2,"1.11 fold enrichment (6-mer frequency, TF over GST control)"
same,binding signal,ELF3,"1.21 fold enrichment (6-mer frequency, TF over GST control)"
same,binding signal,CRX,"1.01 fold enrichment (6-mer frequency, TF over GST control)"
same,binding signal,ETV1,"1.21 fold enrichment (6-mer frequency, TF over GST control)"
